# Test results reported in article PMC11062922 (Nature Chemical Biology, 2023).
# Read-outs that look alike come from different tables or passages of the source.
# Key:
# Design in all cases: species or system human, MV4-11 + K-562 + COLO205 + SK-N-BE2 + OVCAR-8
# ABCD3 = details: read-out: apparent Kd, n = 1
# PYGL = details: read-out: apparent Kd; compound concentrations: 100 nM and 1000 nM (sheet 'Samples'), CATDS: 3.8130802338003297E-2; n = 1
# TESK1 = details: read-out: apparent Kd, compound concentrations: 100 nM and 1000 nM (sheet 'Samples'), n = 1
# AURKA = details: read-out: apparent Kd, n = 1
# IRAK3 = details: read-out: apparent Kd; compound concentrations: 100 nM and 1000 nM (sheet 'Samples'), CATDS: 4.1377048408479999E-2; n = 1
# NLK = details: read-out: apparent Kd, n = 1
# PKN3 = details: read-out: apparent Kd, compound concentrations: 100 nM and 1000 nM (sheet 'Samples'), n = 1
# SIK3 = details: read-out: apparent Kd, n = 1
# PIK3CG = details: read-out: apparent Kd, compound concentrations: 100 nM and 1000 nM (sheet 'Samples'), n = 1
# PIM2 = details: read-out: apparent Kd, n = 1
# EPHA5 = details: read-out: apparent Kd, n = 1
# EPHB3 = details: read-out: apparent Kd, n = 1
# ERBB3 = details: read-out: apparent Kd, compound concentrations: 100 nM and 1000 nM (sheet 'Samples'), n = 1
# LIMK1 = details: read-out: apparent Kd, n = 1
# ACAD11 = details: read-out: apparent Kd; compound concentrations: 100 nM and 1000 nM (sheet 'Samples'), CATDS: 8.0770900756938508E-3; n = 1
# BUB1 = details: read-out: apparent Kd, n = 1
# PRKAG1 = details: read-out: apparent Kd, compound concentrations: 100 nM and 1000 nM (sheet 'Samples'), n = 1
# STK10 = details: read-out: apparent Kd, compound concentrations: 100 nM and 1000 nM (sheet 'Samples'), n = 1
# CDK4 = details: read-out: apparent Kd; compound concentrations: 100 nM and 1000 nM (sheet 'Samples'), CATDS: 1.3251728133645901E-2; n = 1
# MAPK9 = details: read-out: apparent Kd; compound concentrations:100 nM and 1000 nM (sheet 'Samples'); n = 1
# [1] = compound concentrations:100 nM and 1000 nM (sheet 'Samples')
structure (smiles),measurement,setting,value
COc1ccc(-n2cnc3c(N)ncnc32)cc1 [SKF-97236],potency estimated from few doses,"ABCD3; compound concentrations: 100 nM and 1000 nM (sheet 'Samples'), CATDS: 0.13687794544238399",1490 nM
COc1ccc(Nc2nccc(N3CCC(NC(=O)Nc4ccc5c(c4)OCO5)C3)n2)cc1 (stereo not drawn) [GSK1379745A],potency estimated from few doses,"ABCD3; compound concentrations: 100 nM and 1000 nM (sheet 'Samples'), CATDS: 3.9996680208342399E-2",1500 nM
same,potency estimated from few doses,PYGL,1670 nM
same,potency estimated from few doses,TESK1; CATDS: 7.4775560770701202E-2,510 nM
NC(=O)c1cccc(Nc2nccc(Nc3cccc4[nH]ncc34)n2)c1 [GW782612X],potency estimated from few doses,"AURKA; compound concentrations: 100 nM and 1000 nM (sheet 'Samples'), CATDS: 4.2767473291312301E-2",808 nM
same,potency estimated from few doses,IRAK3,891 nM
COc1cc(Nc2ccnc3cc(-c4ccncc4)ccc23)cc(OC)c1OC.Cl [GW494610A],potency estimated from few doses,"NLK; compound concentrations: 100 nM and 1000 nM (sheet 'Samples'), CATDS: 5.2882757998729699E-2",110 nM
same,potency estimated from few doses,PKN3; CATDS: 0.111672357015452,24.1 nM
same,potency estimated from few doses,"SIK3; compound concentrations: 100 nM and 1000 nM (sheet 'Samples'), CATDS: 4.52892719114492E-2",160 nM
same,potency estimated from few doses,TESK1; CATDS: 2.92896642952412E-2,549 nM
O=C1N=C(NCCc2cccc(Cl)c2)S/C1=C\c1ccc2ncccc2c1 [RO4509201-000],potency estimated from few doses,PIK3CG; CATDS: 5.9148900132827802E-2,1370 nM
same,potency estimated from few doses,"PIM2; compound concentrations: 100 nM and 1000 nM (sheet 'Samples'), CATDS: 5.4743223774465499E-2",1820 nM
CS(=O)(=O)CCNCc1ccc(-c2ccc3ncnc(Nc4ccc(OCc5cccc(F)c5)c(C(F)(F)F)c4)c3c2)o1 [GW576484X],potency estimated from few doses,"ABCD3; compound concentrations: 100 nM and 1000 nM (sheet 'Samples'), CATDS: 5.3363712768055301E-2",1700 nM
same,potency estimated from few doses,"EPHA5; compound concentrations: 100 nM and 1000 nM (sheet 'Samples'), CATDS: 6.1198720687785702E-2",1290 nM
same,potency estimated from few doses,"EPHB3; compound concentrations: 100 nM and 1000 nM (sheet 'Samples'), CATDS: 4.6783581960199903E-2",2310 nM
same,potency estimated from few doses,ERBB3; CATDS: 5.8570940838060803E-2,1400 nM
same,potency estimated from few doses,"NLK; compound concentrations: 100 nM and 1000 nM (sheet 'Samples'), CATDS: 4.7895996711747497E-2",2180 nM
same,potency estimated from few doses,"PIM2; compound concentrations: 100 nM and 1000 nM (sheet 'Samples'), CATDS: 6.5177951129736497E-2",1150 nM
Nc1nc(-c2ccc3c(N)n[nH]c3c2)cc(N2CCCCC2)n1 [GSK2228768A],potency estimated from few doses,PIM2; [1],1410 nM
Cl.Oc1cccc(Nc2ccnc3cc(-c4ccncc4)ccc23)c1 [GW494601A],potency estimated from few doses,"EPHA5; compound concentrations: 100 nM and 1000 nM (sheet 'Samples'), CATDS: 3.7293479964616502E-2",113 nM
same,potency estimated from few doses,"NLK; compound concentrations: 100 nM and 1000 nM (sheet 'Samples'), CATDS: 1.9274779311166401E-2",1830 nM
same,potency estimated from few doses,"SIK3; compound concentrations: 100 nM and 1000 nM (sheet 'Samples'), CATDS: 2.0843232752511001E-2",1150 nM
Cc1nn(C)c2cc(N(C)c3ccnc(Nc4cccc(S(N)(=O)=O)c4)n3)ccc12.Cl [GW770220A],potency estimated from few doses,"NLK; compound concentrations: 100 nM and 1000 nM (sheet 'Samples'), CATDS: 0.27942165636777999",1030 nM
CCN(CC)CCOc1ccc(Nc2ncc3cc(-c4c(Cl)cccc4Cl)c(=O)n(C)c3n2)cc1 [SB-601273],potency estimated from few doses,EPHA5; [1],135 nM
same,potency estimated from few doses,EPHB3; [1],1220 nM
same,potency estimated from few doses,LIMK1; [1],1110 nM
same,potency estimated from few doses,NLK; [1],1310 nM
same,potency estimated from few doses,SIK3; [1],201 nM
O=C1N=C(NCc2cccs2)SC1Cc1ccc2ncccc2c1 (stereo not drawn) [RO4629078-000],potency estimated from few doses,ACAD11,1250 nM
same,potency estimated from few doses,"AURKA; compound concentrations: 100 nM and 1000 nM (sheet 'Samples'), CATDS: 9.8241479768662494E-3",700 nM
same,potency estimated from few doses,"BUB1; compound concentrations: 100 nM and 1000 nM (sheet 'Samples'), CATDS: 7.2203356914043596E-3",1930 nM
same,potency estimated from few doses,"EPHA5; compound concentrations: 100 nM and 1000 nM (sheet 'Samples'), CATDS: 1.5844356878219199E-2",259 nM
same,potency estimated from few doses,"EPHB3; compound concentrations: 100 nM and 1000 nM (sheet 'Samples'), CATDS: 9.3855974911044807E-3",790 nM
same,potency estimated from few doses,PKN3; CATDS: 1.04428727598351E-2,602 nM
same,potency estimated from few doses,PRKAG1; CATDS: 1.42415287056141E-2,314 nM
same,potency estimated from few doses,STK10; CATDS: 8.8435588705339796E-3,935 nM
CCn1cc(-c2ccnc3[nH]c(-c4cccc(CN(C)C)c4)cc23)c(-c2ccc(NC(=O)N(C)C)cc2)n1 [GSK1070916],potency estimated from few doses,ABCD3; [1],1970 nM
same,potency estimated from few doses,AURKA; [1],197 nM
CNC1=NC(=O)/C(=C/c2ccc3ncccc3c2)S1 [RO4595949-000],potency estimated from few doses,PIK3CG; CATDS: 8.0370856047911096E-2,401 nM
Cc1ccc(O)cc1Nc1ccnc2cc(-c3ccccn3)ccc12.Cl [GW440139A],potency estimated from few doses,"EPHA5; compound concentrations: 100 nM and 1000 nM (sheet 'Samples'), CATDS: 4.7155213926178503E-2",97.2 nM
same,potency estimated from few doses,"EPHB3; compound concentrations: 100 nM and 1000 nM (sheet 'Samples'), CATDS: 2.4596610963575599E-2",2120 nM
NC1=NC(=O)/C(=C/c2ccc3ncccc3c2)S1 [RO4569139-000],potency estimated from few doses,PIK3CG; CATDS: 0.108121816897262,432 nM
CC(C)c1nc(-c2cccc(NS(=O)(=O)c3ccccc3)c2)c(-c2ccnc(Nc3ccc4c(c3)CN(C)CC4)n2)s1 [GSK1649598A],potency estimated from few doses,"BUB1; compound concentrations: 100 nM and 1000 nM (sheet 'Samples'), CATDS: 1.7014993428197001E-2",579 nM
same,potency estimated from few doses,CDK4,1400 nM
same,potency estimated from few doses,ERBB3; CATDS: 1.39186209544408E-2,1140 nM
same,potency estimated from few doses,"LIMK1; compound concentrations: 100 nM and 1000 nM (sheet 'Samples'), CATDS: 7.0535341813333999E-2",38.5 nM
same,potency estimated from few doses,TESK1; CATDS: 9.9245429656874704E-2,24.2 nM
Cc1ccc(O)cc1Nc1ccnc2cc(-c3ccc(CN4CCCCC4)o3)ccc12 [GW557777X],potency estimated from few doses,"EPHA5; compound concentrations: 100 nM and 1000 nM (sheet 'Samples'), CATDS: 3.4723791615605203E-2",15.6 nM
same,potency estimated from few doses,"EPHB3; compound concentrations: 100 nM and 1000 nM (sheet 'Samples'), CATDS: 2.1562283576004201E-2",78.2 nM
same,potency estimated from few doses,"SIK3; compound concentrations: 100 nM and 1000 nM (sheet 'Samples'), CATDS: 1.3583905279374199E-2",975 nM
Cc1cccc(-c2cc(-c3c[nH]nc3-c3ccccn3)ccn2)c1 [GW679395X],potency estimated from few doses,ABCD3; [1],1200 nM
CS(=O)(=O)Cc1ccc(Nc2nccc(-c3c(-c4cccc(NC(=O)C5CCCCC5)c4)nn4ncccc34)n2)cc1 [GSK350559A],potency estimated from few doses,ABCD3; [1],1580 nM
same,potency estimated from few doses,BUB1; [1],267 nM
same,potency estimated from few doses,MAPK9,932 nM
same,potency estimated from few doses,PIM2; [1],2040 nM
CN1C(=O)c2ccccc2N(C)c2nc(Nc3cnn(C4CCNCC4)c3)ncc21 [XMD-17-51],potency estimated from few doses,"AURKA; compound concentrations: 100 nM and 1000 nM (sheet 'Samples'), CATDS: 0.190670193315162",5.82 nM
same,potency estimated from few doses,PIK3CG; CATDS: 5.0205811396743898E-2,50.7 nM
same,potency estimated from few doses,PRKAG1; CATDS: 1.89897373320012E-2,530 nM
same,potency estimated from few doses,"SIK3; compound concentrations: 100 nM and 1000 nM (sheet 'Samples'), CATDS: 1.5899502438213298E-2",973 nM
same,potency estimated from few doses,STK10; CATDS: 1.3341325559896399E-2,2180 nM
